Compound activity: PubChem, National Center for Advancing Translational Sciences (NCATS)
The full list was thinned out, with hits kept by preference.
VACV Venus inh – inhibitors of vaccinia virus (Venus reporter) | Vaccinia virus Venus reporter expression, fluorescence | AID 720580 | 0.46% of 330,000 active | Potency, µM (titrated, usually from 36.5 µM), without a hit: at the top dose activity change, negative = inhibition, most hits filed as inhibitors; calls by dose curve; tested in A549 cells; also: potency is read from the fitted curve at half-maximal effect; % is scaled to controls: 0 for no effect and ±100 for the full control effect; nearly all actives have a fitted effect of over 30% in size
Lassa entry inh – Lassa virus entry inhibition; Lassa virus pseudotype entry inhibition, cell reporter; Potency, µM (doses to about 37.9 µM), without a hit: at the top dose activity change, negative = inhibition, hits mostly inhibitors; 1.2% of 300,000 active; AID 540256; calls by dose curve; tested in HEK293 cells; also: potency is read from the fitted curve at half-maximal effect; % is scaled to controls: 0 for no effect and ±100 for the full control effect; nearly all actives have a fitted effect of over 50% in size
VACV mCherry inh – inhibitors of vaccinia virus infection (mCherry reporter signal) | Vaccinia virus mCherry reporter infection, fluorescence | Potency, µM (titrated, usually from 36.5 µM), for inactives: top-dose activity change, negative = inhibition, actives largely listed as inhibitors | 0.63% of 310,000 active | AID 720579; calls by dose curve; tested in A549 cells; also: potency is read from the fitted curve at half-maximal effect; % is scaled to controls: 0 for no effect and ±100 for the full control effect; nearly all actives have a fitted effect of over 35% in size
Shiga inhibitor – inhibitors of Shiga toxin in Vero cells; 9.2% of 290,000 active; Vero cells, Shiga toxin protein synthesis inhibition reporter; AID 2315; inhibition, % at 38.7 µM; in the data active = inhibition mostly above about 28%, no sharp cut-off; inactive = mostly below about 43%; also: 0% is about no effect
MARV entry inh – inhibitors of Marburg virus binding or cell entry; Potency, µM (series often up to 37.8 µM), for the others: at the top dose activity change, negative = inhibition, most hits filed as inhibitors; 1.8% of 300,000 active; AID 540276; Marburg virus pseudotyped entry inhibition, cell reporter; calls by dose curve; tested in HEK293 cells; also: potency is read from the fitted curve at half-maximal effect; % is scaled to controls: 0 for no effect and ±100 for the full control effect
Cycloheximide cs – affects cycloheximide protein synthesis inhibition readout, counter-screen | cell reporter, cycloheximide protein synthesis inhibition counterscreen | 12% of 300,000 active | AID 2314 | max response, %; in the data active = max response mostly above about 13%, no sharp cut-off; inactive = mostly below about 14%; also: read at 38.3 µM for the half of the compounds with a filed dose; 0% is about no effect
* = called active by the depositor; i = inactive; ? = inconclusive; . = no result given; [ ] = dose if it differs, or a comment.

SMILES | VACV Venus inh | Lassa entry inh | VACV mCherry inh | Shiga inhibitor | MARV entry inh | Cycloheximide cs
O=C(O)C1CC(c2ccccc2)=Nc2ccccc2S1 (stereo not given) | -18% | -1% | ? | 72* | 7%[46.1 µM] | 58*
Cn1cccc1/C=C1\SC(=Nc2cccc(O)c2)NC1=O | . | . | . | 100* | . | 40*
Cc1ccc(C2(c3ccc(C)cc3)CC2C(=O)NC(C)C)cc1 (stereo not given) | -7% | -3%[46.1 µM] | i | -3 | 13µM* | -2
CN1CCN(c2nc(Nc3ccc(F)cc3)nc(Nc3ccc(F)cc3)n2)CC1 | . | . | . | -8 | . | -9
O=Cc1ccc(OC(=O)/C=C/c2ccccc2)cc1 | . | . | . | 25* | . | 34*
CC1(C)CN(c2ccccc2)C(=O)[C@@H]1CC(=O)Nc1ccccc1 | . | 7%[46.1 µM] | . | . | . | .
COC(=O)c1c(NC(=O)c2ccc(OC(C)C)cc2)sc2c1CC(C)(C)NC2(C)C | 18µM* | . | ? | -4 | . | -1
Cn1c(/C=C/c2cccc(Br)c2)nc2ccccc2c1=O | ? | ? | -27% | 80* | 10µM* | 46*
O=C(N/N=C/c1coc2ccccc2c1=O)c1cc(Br)ccc1O | -12% | ? | -2% | -1 | 0% | -2
Cc1ccc(C(=O)Nc2ccc(N3CCN(S(C)(=O)=O)CC3)cc2)cc1C | -5% | ? | -7% | 27 | -1%[46.1 µM] | 10
CC(=O)NCCC(=O)N1CCc2c([nH]c3ccccc23)C1c1cccc(C)c1 (stereo not given) | -7% | -9% | -7% | 38 | ? | 19*
CCCCCCc1cc2cc(C(N)=O)c(=N)oc2cc1O | . | . | . | 25 | 0% | 1
CCN(C(=O)c1cc2c(Cl)nc3ccccc3c2s1)c1cccc(Cl)c1 | 1% | -23%[46.1 µM] | 8% | . | ? | .
CC(C)=CCCC(C)=CCON=C1C[C@@H](O)[C@@H](O)[C@@H]2[C@H]3C(=O)N(Cc4ccccc4)C(=O)[C@@H]3CC[C@@H]12 | . | . | . | . | 3%[14.2 µM] | .
CCOc1ccc(OCC)c(NC(=O)c2cnc(SC)nc2-c2ccccc2)c1 | -1% | -16%[46.1 µM] | -8% | . | . | .
CC(=O)N1c2ccc(S(=O)(=O)NCC3CCC(C(=O)Nc4cccc(C)c4C)CC3)cc2CC1C (stereo not given) | -19% | 1%[46.1 µM] | -10% | . | . | .
CN1CCN(c2ccccc2NC(=O)c2ccc3c(c2)OCCO3)CC1 | -8% | ? | -19% | 11 | 5%[46.1 µM] | -1
CCCCN(Cc1ccccc1)C(=O)c1oc(=O)c2ccccc2c1-c1ccc(C)cc1 | -23% | -11%[46.1 µM] | -13% | . | ? | .
O=C(Cc1ccc(Cl)cc1)Nc1ccc(Br)cc1 | -12% | -15% | -9% | 74* | 8%[46.1 µM] | 30*
COc1cc(OC)c2c(-c3cccc(-c4ccc(CO)cc4)c3)cc(=O)oc2c1 | 10µM* | . | ? | i | . | -4
CCOc1ccccc1-n1ccn(CC(=O)Nc2ccc(Br)cc2F)c(=O)c1=O | -25% | -2% | -16% | . | -4% | .
Cc1cccc(NC(=S)/N=C(\N)Nc2nc(C)c3ccc(C)cc3n2)c1 | ? | ? | ? | -11 | 11µM* | -1
O=C(Cn1ccc2ccccc2c1=O)NCCC(=O)Nc1ccc2c(c1)OCCO2 | . | 0% | . | 38 | -1% | 23*
CCOC(=O)C1(Cc2ccc(OC)cc2)CCN(C(=O)CCn2ccc(C)n2)CC1 | -1% | -27% | i | 11 | -2%[46.1 µM] | -2
CN1CCN(c2ccc(Cl)cc2NC(=O)/C=C/c2cccc(F)c2)CC1 | -25% | -15%[46.1 µM] | ? | -24 | 5µM* | 3
SMILES | VACV Venus inh | Lassa entry inh | VACV mCherry inh | Shiga inhibitor | MARV entry inh | Cycloheximide cs
COC(=O)c1ccc(-c2noc(CN3CCCC(CNC(C)=O)C3)n2)cc1 (stereo not given) | 2% | -4% | 7% | 15 | -3%[46.1 µM] | 1
O=C(Nc1ccc(SC(F)F)cc1)C1CC(=O)N(Cc2ccccc2)C1 (stereo not given) | -14% | 3% | -2% | 26* | 5% | 15*
Cc1ccccc1CN1c2ccccc2S(=O)(=O)c2ccccc21 | -2% | 0%[46.1 µM] | 1% | . | . | .
Cc1ccc(OCc2cc(C(=O)NC(C)Cc3cnccn3)no2)cc1C (stereo not given) | -7% | 1% | -13% | 8 | -8% | 13
O=c1[nH]nc(-c2ccc(F)cc2)cc1Cc1ccc(F)cc1 | . | . | . | 9 | . | -2
O=C(/C=C/c1ccccc1)c1cc(Br)ccc(=O)c1O | ? | ? | . | 23 | 20µM* | -2
Cc1ccc(NC(=O)c2nc(S(C)(=O)=O)ncc2N(Cc2ccc(C(C)(C)C)cc2)Cc2ccco2)cc1C | -4% | -24%[46.1 µM] | -3% | . | 5%[46.1 µM] | .
COc1ccccc1N1CCN(C(=S)Nc2ccc(F)cc2)CC1 | -9% | -34%[46.1 µM] | -14% | 45* | -21%[46.1 µM] | 34*
Brc1ccc(Oc2ncc(CN3CCOCC3)s2)cc1 | . | 9% | . | 41 | ? | 33*
COc1cc(NC(=O)Nc2nnc([C@@H]3C[C@H](O)[C@@H](CO)O3)s2)cc(OC)c1OC | 9% | . | 17% | . | . | .
CCc1nc2c(OCc3c(C)noc3C)cccn2c1N(C)C(=O)c1ccccc1F | 2% | . | 14% | . | . | .
COc1ccc2nc(NC(=O)CSc3nc(C)cc(C)n3)sc2c1 | . | ? | . | -14 | ? | -4
Cc1ccc(C)c(CN2C(=O)CSc3ccc(C(=O)NCCc4ccc(Cl)cc4)cc32)c1 | -19% | -2%[46.1 µM] | -18% | . | 15%[46.1 µM] | .
O=C(NC(=O)N1CCN(c2cccc(Cl)c2)CC1)c1ccc(Cl)cc1 | ? | -1% | -24% | 18 | ? | 9
COc1ccc(C2CC(c3ccc4ccccc4c3OC(C)=O)=NN2C(C)=O)cc1 (stereo not given) | -10% | ? | ? | 60* | ? | 25*
CCCCC(=O)NC(c1ccc(OC)cc1)c1ccc2cccnc2c1O (stereo not given) | ? | . | 10µM* | . | . | .
CN(C)c1cccc(C(=O)OCC(=O)Nc2nccs2)c1 | -15% | 23% | i | 101* | ? | 30*
Cc1cc(=O)[nH]c(NN=C2C3CC4CC(C3)CC2C4)n1 | . | . | . | 27 | . | 18*
COC(=O)c1cccc(NC(=O)c2ccccc2)c1 | . | . | . | 50* | . | 29*
CCn1c(SCc2ccc(F)cc2Cl)nnc1-c1nonc1NC(C)=O | -17% | -13%[46.1 µM] | -22% | . | 2%[46.1 µM] | .
COc1cc2[nH]c(=O)n(Cc3ccc(C(=O)N4CCN(c5cc(Cl)ccc5C)CC4)cc3)c(=O)c2cc1OC | -29% | 4%[46.1 µM] | ? | . | ? | .
CC[n+]1ccnc2ccccc21 | 13µM* | . | 18µM* | . | . | .
COc1ccc(-n2nc(C(=O)NCC(=O)N3CCC(C(N)=O)CC3)c3ccccc3c2=O)cc1 | -10% | -15%[46.1 µM] | -9% | -8 | -6%[46.1 µM] | -2
O=C(NCc1ccc(Cl)cc1)C1CCN(S(=O)(=O)c2ccc3c(c2)CCCN3C(=O)C2CCC2)CC1 | -20% | ? | -25% | . | . | .
COc1ccc(NC(=O)c2ccc(COc3ccc(C)cc3)o2)cc1 | -9% | . | -5% | 73* | . | 34*
C/C(=N\NC(=O)c1ccccc1)c1ccc(NC(=O)c2cccs2)cc1 | -6% | -2% | -4% | 106* | 24% | 23*
CCOC(=O)CC1C(=O)NC2CCCCC2N1C(=O)Nc1ccc(Cl)cc1 (stereo not given) | -20% | 3% | . | 20 | 13% | 28*
Cc1cccc(N2CCN(C(=O)c3cc4ccccc4oc3=O)CC2)c1C | -14% | . | ? | 17 | . | 20*
Cc1sc(NC(=O)c2ccco2)c(C(c2cccnc2)N2CCC(C)CC2)c1C (stereo not given) | . | 21µM* | . | 2 | ? | -4
